Assay outcomes (PubChem)
p53 reactivator: restores transcriptional activity of mutant p53; H1299 p53-A138V BP100-luciferase reporter, luminescence, 24 h; Potency, µM (top dose mostly 92.2 µM), actives largely listed as activators; actives 0.063% (n = 320,000); also: nearly all actives have a fitted effect of over 45% in size
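H1299 (p53-null), stable ts p53-A138V + BP100-Luc; 1000 cells/well, Opti-MEM/10% FBS; cpd 4 pt, 1:5; 24 h, 37 deg C, 5% CO2; detection reagent 10 min RT; luminescence.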
ASM inhibitor: human S-ASM enzyme inhibition; P17405; placental ASM, HMU-PC fluorogenic substrate, 60 min; Potency, µM (highest dose often 57.5 µM), most hits filed as inhibitors; actives 0.006% (n = 340,000)
Target sequence (P17405 47-631 limits assumed): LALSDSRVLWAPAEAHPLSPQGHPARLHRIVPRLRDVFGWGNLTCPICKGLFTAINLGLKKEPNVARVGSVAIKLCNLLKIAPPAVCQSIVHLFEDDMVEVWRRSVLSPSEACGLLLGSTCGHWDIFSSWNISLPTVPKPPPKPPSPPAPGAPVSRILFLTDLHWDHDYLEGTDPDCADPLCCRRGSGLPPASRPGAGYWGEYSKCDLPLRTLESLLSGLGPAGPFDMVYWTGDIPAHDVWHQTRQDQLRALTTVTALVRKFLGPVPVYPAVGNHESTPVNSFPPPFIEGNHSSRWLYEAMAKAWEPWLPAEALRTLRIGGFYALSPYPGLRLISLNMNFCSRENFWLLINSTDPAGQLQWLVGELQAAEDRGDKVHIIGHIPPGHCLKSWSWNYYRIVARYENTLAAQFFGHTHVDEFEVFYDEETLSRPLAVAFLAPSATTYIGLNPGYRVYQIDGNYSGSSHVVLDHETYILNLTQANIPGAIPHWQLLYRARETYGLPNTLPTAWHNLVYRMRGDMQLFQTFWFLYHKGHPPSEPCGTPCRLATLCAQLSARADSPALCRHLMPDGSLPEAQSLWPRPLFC
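Steps: dispense placental human ASM, pin compound, wait 10 min at room temperature, add HMU-PC0 substrate at 9 uM final, incubate 60 min at 37 °C, add stop solution raising pH to 10, read fluorescence.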
N370S GC mod: inhibitors or activators of N370S glucocerebrosidase for Gaucher disease. P04062. N370S GC spleen homogenate, 4MU-glucoside fluorescence. Potency, µM (top dose mostly 59.4 µM), actives largely listed as inhibitors. actives 0.092% (n = 330,000). AID 2101
AT treatment: potential ataxia-telangiectasia treatment; F2112 A-T fibroblasts, KAP-1 phosphorylation AlphaLISA; neocarzinostatin DNA damage 30 min before lysis; Potency, µM (titrated, usually from 57.5 µM), hits mostly activators; actives 0.19% (n = 320,000); also: nearly all actives have a fitted effect of over 45% in size
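hTERT-immortalized A-T patient fibroblasts (F2112), 500 cells/well in OPTI-MEM, 1% FBS, got compounds for 60 min, then NCS for 30 min at 37C. Lysates were then assayed for phospho-KAP-1 by AlphaLISA (anti-pKAP1 donor, anti-KAP1 acceptor beads), 6 hr at 25C.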
Numbers stand for hits; n = inactive; u = inconclusive; x = not tested or not shown; ! = not confirmed by another sample; [ ] = another dose, or the depositor's remark. Only some compounds are listed: those with a hit (about 0.3% of all), similar ones and a draw of the others. Calls follow the shape of the dose curve; as a rule, active = well fitted curve in the direction sought with a large enough effect; inconclusive = small, poorly fitted or top-dose-only effect, or another doubt; inactive = no such curve, though single readings can be large; an effect the other way counts as inactive or inconclusive.

SMILES	p53 reactivator	ASM inhibitor	N370S GC mod	AT treatment
OC(C#Cc1ccccn1)c1cccs1 (centres undefined)	n	n	n	14µM
C/C(N)=C(/C#N)C(=O)CSc1ccc2c(c1)OCCO2	40µM	n	n	n
COC(=O)C(C(C)=O)C1c2ccccc2C=C(C)N1C(=O)OC (centres undefined)	x	x	n[12.8 µM]	x
Cc1cc(-c2nnc(SCC(=O)N3C(C)CCCC3C)o2)no1 (centres undefined)	n	n	n	n
FC(F)Oc1ccc(-n2cc(-c3ccc(Cl)cc3)[n+]3c2CCCCC3)cc1	n	n	n	14µM
Cc1cc2c(c(=O)o1)C(c1ccc([N+](=O)[O-])o1)C(C#N)=C(N)O2 (centres undefined)	n	n	n	32µM
CC(C)C[C@H](NC(=O)[C@H](Cc1ccccc1)NC(=O)CNC(=O)[C@H](CCC(=O)O)NC(=O)[C@H](CCCNC(=N)N)NC(=O)[C@H](C)NC(=O)[C@H](C)NC(=O)[C@@H](N)CC(=O)O)C(=O)N[C@@H](CC(=O)O)C(=O)N[C@H](C(=O)N[C@@H](CC(C)C)C(=O)N[C@H](C(=O)N[C@H](C(=O)N[C@@H](CC(C)C)C(=O)N[C@@H](Cc1cnc[nH]1)C(=O)N[C@@H](CCCNC(=N)N)C(=O)N[C@@H](C)C(=O)NCC(=O)N[C@@H](C)C(=O)N[C@@H](CCCNC(=N)N)C(=O)O)C(C)C)C(C)C)[C@@H](C)O	x	x	n	x
CC1Sc2ccc(S(=O)(=O)CCC(=O)Nc3ccccc3Cl)cc2NC1=O (centres undefined)	n	n	u	n
C/C(=C\COc1c2ccoc2cc2oc(=O)ccc12)CCC(O)C(C)(C)O (centres undefined)	x	x	n	x
Cc1noc(/C=C/N(C)C)c1S(=O)(=O)N1CCc2ccccc21	n	n	n	25µM
Cc1ccc(NC(=O)Nc2cccnc2)cc1NC(=O)Nc1cccnc1	n	n	u	1.3µM
CCCCCCCCCCCCCCCC(=O)C1=C(O)C(CO)OC1=O (centres undefined)	x	x	n	x
C=CCN1C(=O)/C(=C/C(=O)OC)S/C1=N\NC(=O)c1ccccc1	n	n	n	10µM
N#C/C(=C/c1cn(-c2ccccc2)nc1-c1cccc(OCc2ccc(F)cc2)c1)C(=O)NCCCn1ccnc1	n	x	16µM	n
Cc1nc2sc(C#N)c(N)c2c2c1CCCC2	n	n	n	n
CN1CCN(C2=C(Cl)C(=O)N(Cc3ccccc3)C2=O)CC1	20µM	n	n	n
CCN1CC(C)C(O)(c2ccccc2)CC1C (centres undefined)	n	n	n	n
CC=C1COC(C(=O)NCCOCCO)(C(F)(F)F)C=C1C=C(C)C (centres undefined)	x	x	n	x
Cc1ccc(-c2cn3nc(-c4ccccc4)c(-c4ccccc4)nc3n2)cc1	n	n	n	28µM
Cc1nn(-c2nc3ccccc3s2)c(N)c1-c1ccc(Cl)cc1	u	n	n	n
Cc1ccc(NC(=O)CCS(=O)(=O)c2ccc3c(c2)NC(=O)C(C)S3)cc1Cl (centres undefined)	u	n	7.9µM	n
Cc1nn(-c2nc3ccccc3s2)c(N)c1-c1ccccc1	22µM	n	n	n
CCOC(=O)c1ccccc1N/C=C/C(=O)c1cccs1	16µM	n	n	n
O=c1cc(-c2cccc(O)c2O)oc2ccccc12	x	x	n	x
O=C(Nc1nc2ccccc2s1)c1ccccc1[N+](=O)[O-]	28µM	n	n	n
SMILES	p53 reactivator	ASM inhibitor	N370S GC mod	AT treatment
Nn1c(SCc2ccc(F)cc2)nnc1-c1ccccn1	n	n	n	16µM
COC(=O)[C@H]1[C@H]2CC3c4[nH]c5ccccc5c4CCN3C[C@@H]2CC[C@@H]1O (some centres undefined)	x	x	n	x
CC1CCCC(C)N1C(=O)CSc1nnc(C2CCCCC2)o1 (centres undefined)	u	n	n	32µM
C/C(=N\Nc1nc(C)cc(-c2ccccc2)n1)c1ccc(F)cc1	x	n	n	n
C[C@H]1Cc2c(-c3ccccc3)nc3c(c2CO1)CN(C(=O)c1cccnc1)CC3	x	x	n[12.8 µM]	x
CCO[C@H]1OC(C(=O)N2CCN(C)CC2)=C[C@@H](c2csc3ccccc23)[C@@H]1CCCO	n	n	n	20µM
Cc1ccc(CN(C)S(=O)(=O)c2c(C)noc2/C=C/N(C)C)cc1	n	n	n	u
CCN1CCc2c(sc(NC(=O)Cc3ccccc3)c2C(N)=O)C1	n	n	n	n
CC1(C)N=C(N)N=C(N)N1c1cccc(CN)c1	n	n	n	28µM
O=c1c2ccccc2nc(SCc2ccccc2)n1CC1CCCO1 (centres undefined)	n	n	u	14µM
COc1cccc(NC(=S)N(CCCN2CCOCC2)Cc2cn(C)c3ccccc23)c1	n	n	2.8µM	n
O=C([O-])[C@@H]1[O][Sb+]([O][Sb+]2[O][C@H]([C@H](O)CO)[C@H](O)[C@H](C(=O)[O-])[O]2)[O][C@H]([C@H](O)CO)[C@@H]1O	x	x	n	x
O=c1oc2ccccc2c2c1C1O[C@](c3ccsc3)(Cc3c1ccc1ccccc31)O2	x	x	n[12.8 µM]	n[11.5 µM]
CCN1CCc2c(sc(NC(=O)Nc3ccc(Cl)c(Cl)c3)c2C(N)=O)C1	n	n	n	25µM
COC(=O)c1ccc(COC(=O)c2ccccc2OC)cc1	22µM	n	n	n
COc1ccc(CNC[C@@H](CCCCN(C)Cc2ccc(OC)cc2)N2C[C@H](c3ccccc3)N(CCc3ccc(Cl)c(Cl)c3)C(=O)C2=O)cc1	n	n	u	n
C=CCc1c(C)nc(-c2ccccc2)nc1N/N=C(\C)c1ccccc1	n	n	10µM	n
CC1CCCC(C)N1CCCNC(=O)Cn1ncc2c3ccccc3n(C)c2c1=O (centres undefined)	n	n	n	7.1µM
CCC(CC)C1C(C#N)=C(N)Oc2cc(C)oc(=O)c21 (centres undefined)	n	n	n	n
CN(C)C1CCN(CCCOc2ccc(-c3ccc(C#N)cc3)cc2)C1 (centres undefined)	x	x	n	x
COc1ccc2cc1Oc1ccc(cc1)CC1c3cc(c(OC)cc3CCN1C)Oc1c(OC)c(OC)c(OC)c3c1C(C2)N(C)CC3 (centres undefined)	x	x	n	x
CC(=O)OCCBr	x	x	n	x
COc1ccc(-n2c(=S)[nH]c3ccccc3c2=S)cc1	n	n	n	2.8µM
COc1ccc(C=C2c3ccccc3C(=O)c3ccccc32)cc1O	x	x	n	x
CC1Sc2ccc(S(=O)(=O)CCC(=O)NC(C)c3ccccc3)cc2NC1=O (centres undefined)	n	n	n	n
O=C(CCc1ccc(O)cc1)c1c(O)cc(O)cc1O	n	n	18µM!	28µM
